From PubChem BioAssay (EPA / NIEHS)
The source made the active and inactive calls. Rule for the calls: active = hit-call score of the fitted dose curve at least 0.9, where 1 is the maximum; inactive = score below 0.9.

Columns and labels:
[1] = ATG_E_Box_CIS: Attagene CIS-FACTORIAL HepG2 Assay for human Enhancer Box (E-box) (AID 2282936); conditions: HepG2 E-box cis-reporter transcription, actives raise or lower the signal
Method in brief: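 HepG2 cells transiently transfected with multiplexed cis-element reporter units, dosed 24 h; reporter mRNA quantified by RT-PCR, 6-FAM labelling, HpaI digestion and capillary electrophoresis. E-box (USF1) signal fitted bidirectionally vs DMSO.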

[2] = ATG_M_61_CIS: Attagene CIS-FACTORIAL HepG2 Assay for M61 Transcription Factor (Internal Marker) (AID 2282937); conditions: HepG2 Attagene CIS-FACTORIAL M61 internal marker reporter; actives raise or lower the signal
Method in brief: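 HepG2 cells transiently transfected with multiplexed cis-promoter reporter units reporting endogenous transcription factor activity, measured 24 h after dosing. Reporter mRNA quantified by RT-PCR and capillary electrophoresis; bidirectional fit against DMSO baseline.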

[3] = ATG_EGR_CIS: Attagene CIS-FACTORIAL HepG2 Assay for human Early Growth Response 1 (EGR1) (AID 2282938); conditions: HepG2 Attagene CIS-FACTORIAL EGR reporter mRNA; actives raise or lower the signal
Method in brief: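 HepG2 cells transiently transfected with cis-element-driven multiplexed reporter units, dosed for 24 h. EGR1-element reporter mRNA quantified by RT-PCR, 6-FAM labelling, HpaI digestion and capillary electrophoresis; bidirectional fit versus DMSO.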

[4] = molecular target: Hepatocyte nuclear factor 3-beta (Homo sapiens) (UniProt Q9Y261); test: ATG_FoxA2_CIS: Attagene CIS-FACTORIAL HepG2 Assay for human Forkhead box A2 (FOXA2) (AID 2282942); conditions: HepG2 cis-reporter transcription factor activity, 24 h; actives raise or lower the signal
Method in brief: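 HepG2 transiently transfected with a multiplexed cis-promoter reporter library read endogenous FOXA2 activity. After 24 h compound exposure, reporter mRNA was quantified by RT-PCR, HpaI digestion and capillary electrophoresis. Bidirectional fit against DMSO.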

[5] = ATG_FoxO_CIS: Attagene CIS-FACTORIAL HepG2 Assay for human Forkhead box O (FoxO) (AID 2282943); conditions: HepG2 Attagene cis-reporter, FoxO element, mRNA; actives raise or lower the signal
Method in brief: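 HepG2 cells transiently transfected with cis-element-driven reporter units report endogenous FoxO activity. After 24 h chemical exposure, reporter mRNA quantified by RT-PCR, fluorescent labeling, HpaI digestion and capillary electrophoresis; bidirectional fit versus DMSO.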

[6] = ATG_GATA_CIS: Attagene CIS-FACTORIAL HepG2 Assay for human GATA Binding Protein (AID 2282944); conditions: HepG2 GATA cis-element reporter, Attagene multiplex mRNA; actives raise or lower the signal
Method in brief: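 Reporter transcripts from a GATA cis-regulated unit, among multiplexed reporters in transfected HepG2 cells, were measured by RT-PCR with capillary electrophoresis after 24 h dosing. Induction or loss scored relative to DMSO.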

[7] = ATG_GLI_CIS: Attagene CIS-FACTORIAL HepG2 Assay for human Zinc Finger Protein GLI1 (AID 2282945); conditions: HepG2, Attagene cis-factorial reporter mRNA, GLI element; actives raise or lower the signal
Method in brief: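 Transiently transfected HepG2 cells report endogenous transcription factor activity via cis-element-driven reporter units. After 24 h compound exposure, reporter mRNA was measured by RT-PCR with capillary electrophoresis; bidirectional fitting against DMSO baseline.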

[8] = ATG_M_19_CIS: Attagene CIS-FACTORIAL HepG2 Assay for M19 Transcription Factor (Internal Marker) (AID 2282939); conditions: HepG2 Attagene CIS-FACTORIAL M19 internal marker reporter; actives raise or lower the signal
Method in brief: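 Internal marker readout, fitted in both directions against DMSO, from HepG2 cells carrying transfected cis-element reporter constructs; RT-PCR and capillary electrophoresis of reporter mRNA after 24 h exposure.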

[9] = ATG_Ets_CIS: Attagene CIS-FACTORIAL HepG2 Assay for human Erythroblast Transformation Specific (ETS) (AID 2282941); conditions: HepG2 ETS cis-reporter transcription, actives raise or lower the signal
Method in brief: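 Steps: transfect HepG2 with multiple reporter units; treat compound 24 h; isolate RNA, DNase-treat, reverse-transcribe; PCR-amplify, label with 6-FAM, digest with HpaI; separate by capillary electrophoresis. Activity fitted both directions versus DMSO.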

[10] = ATG_ERE_CIS: Attagene CIS-FACTORIAL HepG2 Assay for Estrogen Response Element (ERE) (AID 2282940); conditions: HepG2 ERE cis-reporter, Attagene RNA transcript; actives raise or lower the signal
Method in brief: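 After 24 h compound treatment, RNA from transfected HepG2 cells was reverse-transcribed, reporter cDNA PCR-amplified, FAM-labelled, HpaI-cut and resolved by capillary electrophoresis. ERE-driven cis reporter transcripts reflect endogenous factors; gain or loss scored against DMSO.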

Sequence of Hepatocyte nuclear factor 3-beta (Homo sapiens) (Q9Y261 whole entry, looked up): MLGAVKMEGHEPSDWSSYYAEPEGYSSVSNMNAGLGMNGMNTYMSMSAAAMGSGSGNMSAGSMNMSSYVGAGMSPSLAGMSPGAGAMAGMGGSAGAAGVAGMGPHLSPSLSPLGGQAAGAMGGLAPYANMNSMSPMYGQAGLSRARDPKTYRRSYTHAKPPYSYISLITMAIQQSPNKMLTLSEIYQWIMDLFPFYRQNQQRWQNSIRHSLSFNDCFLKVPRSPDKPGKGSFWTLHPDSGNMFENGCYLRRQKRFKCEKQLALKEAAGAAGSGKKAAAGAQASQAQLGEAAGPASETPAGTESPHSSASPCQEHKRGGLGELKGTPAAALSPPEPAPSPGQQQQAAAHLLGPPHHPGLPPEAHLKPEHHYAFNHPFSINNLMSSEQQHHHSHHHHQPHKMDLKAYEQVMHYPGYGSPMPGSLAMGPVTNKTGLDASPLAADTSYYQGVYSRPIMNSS

## CC(C)COC(=O)CCCCC(=O)OCC(C)C
[1]
  outcome: inactive
[2]
  outcome: inactive
[3]
  outcome: inactive
[4]
  outcome: inactive
[5]
  outcome: inactive
[6]
  outcome: inactive
[7]
  outcome: inactive

## C#CC(O)C(CC)CCCC (centres undefined)
[1]
  outcome: inactive
[2]
  outcome: inactive
[3]
  outcome: inactive
[8]
  outcome: inactive
[9]
  outcome: inactive
[4]
  outcome: inactive
[6]
  AC50: 168 µM (active)
[7]
  outcome: inactive

## CS(=O)(=O)c1ccc([C@@H](C[C@H]2CCC(=O)C2)C(=O)Nc2cnccn2)cc1Cl
[1]
  outcome: inactive
[2]
  outcome: inactive
[3]
  outcome: inactive
[10]
  AC50: 45.5 µM (active)
[9]
  outcome: inactive
[4]
  outcome: inactive
[6]
  outcome: inactive
[7]
  outcome: inactive

## Oc1ccccc1O
[1]
  outcome: inactive
[2]
  outcome: inactive
[3]
  outcome: inactive
[8]
  outcome: inactive
[9]
  outcome: inactive
[4]
  outcome: inactive
[6]
  outcome: inactive
[7]
  outcome: inactive

## Nc1nc(=S)c2[nH]cnc2[nH]1
[1]
  outcome: inactive
[3]
  outcome: inactive
[8]
  outcome: inactive
[10]
  AC50: 98.1 µM (active)
[9]
  outcome: inactive
[4]
  outcome: inactive
[5]
  outcome: inactive
[6]
  outcome: inactive
[7]
  outcome: inactive

## Nc1nc(Cl)nc2c1ncn2[C@H]1C[C@H](O)[C@@H](CO)O1
[1]
  AC50: 11.4 µM (active)
[2]
  outcome: inactive
[3]
  outcome: inactive
[9]
  outcome: inactive
[4]
  outcome: inactive
[5]
  outcome: inactive
[6]
  outcome: inactive
[7]
  outcome: inactive

## C=CCCCCCCCCCCCC
[1]
  outcome: inactive
[2]
  outcome: inactive
[3]
  outcome: inactive
[8]
  outcome: inactive
[9]
  outcome: inactive
[4]
  outcome: inactive
[6]
  outcome: inactive
[7]
  outcome: inactive

## CC(=O)S[C@H](C(=O)N[C@H]1Cc2ccccc2[C@H]2CCC[C@@H](C(=O)O)N2C1=O)C(C)C
[1]
  outcome: inactive
[2]
  outcome: inactive
[3]
  outcome: inactive
[8]
  outcome: inactive
[4]
  outcome: inactive
[6]
  outcome: inactive
[7]
  outcome: inactive

## CCCCc1nc2cccnc2n1Cc1ccc(-c2ccccc2-c2nnn[nH]2)cc1
[1]
  outcome: inactive
[2]
  outcome: inactive
[3]
  outcome: inactive
[10]
  outcome: inactive
[9]
  outcome: inactive
[4]
  outcome: inactive
[5]
  outcome: inactive
[6]
  outcome: inactive
[7]
  outcome: inactive

## CCCCCCC(CCCCCCCCCCC(=O)OCC(COC(C)=O)OC(C)=O)OC(C)=O (centres undefined)
[1]
  outcome: inactive
[2]
  outcome: inactive
[3]
  outcome: inactive
[8]
  outcome: inactive
[10]
  outcome: inactive
[9]
  outcome: inactive
[4]
  outcome: inactive
[5]
  outcome: inactive
[6]
  outcome: inactive
[7]
  outcome: inactive

## COc1ccc(C(=O)Nc2nc3ccccc3c(NCc3ccccc3)c2C#N)cc1
[1]
  outcome: inactive
[2]
  outcome: inactive
[3]
  outcome: inactive
[10]
  AC50: 1.46 µM (active)
[4]
  outcome: inactive
[5]
  outcome: inactive
[6]
  outcome: inactive
[7]
  outcome: inactive

## CCCCCCCC(=O)OC
[1]
  outcome: inactive
[2]
  outcome: inactive
[3]
  outcome: inactive
[8]
  outcome: inactive
[10]
  outcome: inactive
[4]
  outcome: inactive
[5]
  outcome: inactive
[6]
  outcome: inactive
[7]
  outcome: inactive

## Cc1ccc(C(C)(C)C)c(O)c1
[1]
  outcome: inactive
[3]
  AC50: 158 µM (active)
[8]
  outcome: inactive
[10]
  AC50: 25.1 µM (active)
[9]
  AC50: 63.7 µM (active)
[4]
  outcome: inactive
[6]
  outcome: inactive
[7]
  outcome: inactive

## CCc1nc(N)nc(N)c1-c1ccc(Cl)cc1
[1]
  outcome: inactive
[2]
  outcome: inactive
[3]
  AC50: 32.8 µM (active)
[8]
  outcome: inactive
[10]
  outcome: inactive
[4]
  outcome: inactive
[5]
  outcome: inactive
[6]
  outcome: inactive
[7]
  outcome: inactive

## CN(C)CCCN(C)CCCN(C)C
[1]
  outcome: inactive
[2]
  outcome: inactive
[3]
  outcome: inactive
[8]
  outcome: inactive
[10]
  outcome: inactive
[9]
  outcome: inactive
[4]
  outcome: inactive
[6]
  outcome: inactive
[7]
  outcome: inactive

## O=C1c2c(O)cccc2Cc2cccc(O)c21
[1]
  outcome: inactive
[2]
  outcome: inactive
[3]
  outcome: inactive
[4]
  outcome: inactive
[6]
  outcome: inactive
[7]
  outcome: inactive

## NCCOCCOCCN
[1]
  outcome: inactive
[2]
  outcome: inactive
[3]
  outcome: inactive
[4]
  outcome: inactive
[5]
  outcome: inactive
[6]
  outcome: inactive
[7]
  outcome: inactive

## O=C1CCCCC1
[1]
  outcome: inactive
[3]
  outcome: inactive
[8]
  outcome: inactive
[10]
  outcome: inactive
[9]
  outcome: inactive
[4]
  outcome: inactive
[5]
  outcome: inactive
[6]
  outcome: inactive
[7]
  outcome: inactive

## O=C1OC(c2ccc(O)cc2)(c2ccc(O)cc2)c2ccccc21
[1]
  AC50: 176 µM (active)
[2]
  outcome: inactive
[3]
  AC50: 20.8 µM (active)
[4]
  AC50: 177 µM (active)
[5]
  outcome: inactive
[6]
  outcome: inactive
[7]
  AC50: 159 µM (active)
